From PubChem BioAssay (EPA / NIEHS)
The source made the active and inactive calls. Rule for the calls: active = hit-call score of the fitted dose curve at least 0.9, where 1 is the maximum; inactive = score below 0.9.

Tests used:
[1] = read-out: Macrophage colony-stimulating factor (MCSF), CSF1 (gene 1435); assay: BSK_hDFCGF_MCSF: BioMAP Diversity Plus: hDFCGF Assay for Macrophage colony-stimulating factor (MCSF) Biomarker Activity (AID 2283060); settings: primary human foreskin fibroblasts; actives raise or lower the signal
Procedure, shortened: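 M-CSF levels read by ELISA at 24 h post-dosing in human skin fibroblasts. Parallel cultures stained with SRB assessed cytotoxicity at the same time point; response fitted in both directions against the DMSO baseline.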

[2] = BSK_hDFCGF_SRB: Viability Assessment in the BioMAP Diversity Plus: hDFCGF Assay (AID 2283061); settings: primary human foreskin fibroblasts;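 note: cells exposed to compound for 24 h before the read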
Procedure, shortened: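 Viability was read as total protein: after 10% TCA fixation, wells were stained with 0.1% sulforhodamine B and read at 560 nm. Primary human foreskin fibroblasts were dosed for 24 h, with bidirectional fitting versus DMSO.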

[3] = read-out: TIMP metallopeptidase inhibitor 1 (TIMP1), TIMP1 (gene 7076); assay: BSK_hDFCGF_TIMP1: BioMAP Diversity Plus: hDFCGF Assay for TIMP metallopeptidase inhibitor 1 (TIMP1) Biomarker Activity (AID 2283062); settings: primary human foreskin fibroblasts; actives raise or lower the signal
Procedure, shortened: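 TIMP-1 measured by ELISA 24 h after chemical dosing of primary human skin fibroblasts, with gain or loss fitted relative to DMSO. Parallel SRB staining (560 nm) monitored overt cytotoxicity.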

[4] = read-out: Monokine induced gamma interferon (MIG), CXCL9 (gene 4283); assay: BSK_hDFCGF_MIG: BioMAP Diversity Plus: hDFCGF Assay for Monokine induced gamma interferon (MIG) Biomarker Activity (AID 2283063); settings: primary human foreskin fibroblasts; actives raise or lower the signal
Procedure, shortened: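 Human primary foreskin fibroblasts in the hDFCGF system, exposed to test chemical for 24 h; MIG measured by ELISA. Bidirectional curve fitting against DMSO negative control as activity baseline.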

[5] = read-out: Matrix Metallopeptidase 1 (MMP1), MMP1 (gene 4312); assay: BSK_hDFCGF_MMP1: BioMAP Diversity Plus: hDFCGF Assay for Matrix Metallopeptidase 1 (MMP1) Biomarker Activity (AID 2283064); settings: primary human foreskin fibroblasts; actives raise or lower the signal
Procedure, shortened: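 ELISA read-out of MMP1 from human foreskin fibroblasts (primary skin cells), 24 h post-dose. Gain or loss of signal was fitted bidirectionally versus DMSO negative control; cytotoxicity was checked by SRB in parallel cultures.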

[6] = read-out: Vascular cell adhesion molecule 1 (VCAM1), VCAM1 (gene 7412); assay: BSK_hDFCGF_VCAM1: BioMAP Diversity Plus: hDFCGF Assay for Vascular cell adhesion molecule 1 (VCAM1) Biomarker Activity (AID 2283065); settings: primary human foreskin fibroblasts; actives raise or lower the signal;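 for AC50: VCAM-1 protein level quantified by ELISA after 24 h chemical exposure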
Procedure, shortened: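 ELISA readout of VCAM-1 on human dermal fibroblast primary cultures, 24 h after chemical exposure. Gain or loss of signal fitted in both directions against DMSO baseline.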

[7] = read-out: Plasminogen activator inhibitor-1 (PAI1), SERPINE1 (gene 5054); assay: BSK_hDFCGF_PAI1: BioMAP Diversity Plus: hDFCGF Assay for Plasminogen activator inhibitor-1 (PAI1) Biomarker Activity (AID 2283066); settings: primary human foreskin fibroblasts; actives raise or lower the signal
Procedure, shortened: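 ELISA readout of PAI-1 from primary human skin fibroblast cultures, 24 h after compound addition. Gain or loss of signal was fitted bidirectionally against DMSO baseline.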

[8] = read-out: Intercellular Adhesion Molecule 1 (ICAM1), ICAM1 (gene 3383); assay: BSK_KF3CT_ICAM1: BioMAP Diversity Plus: KF3CT Assay for Intercellular Adhesion Molecule 1 (ICAM1) Biomarker Activity (AID 2283067); settings: primary human keratinocytes with fibroblasts; actives raise or lower the signal
Procedure, shortened: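 Cell-surface ICAM-1 was measured by ELISA 24 h after dosing primary human skin keratinocytes co-cultured with fibroblasts. Parallel SRB staining tracked overt cytotoxicity. Gain or loss of signal was fitted relative to DMSO.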

[9] = read-out: Interferon-gamma inducible Protein 10 (IP10), CXCL10 (gene 3627); assay: BSK_KF3CT_IP10: BioMAP Diversity Plus: KF3CT Assay for Interferon-gamma inducible Protein 10 (IP10) Biomarker Activity (AID 2283068); settings: primary human keratinocytes with fibroblasts; actives raise or lower the signal
Procedure, shortened: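 In a primary skin co-culture of keratinocytes and fibroblasts, IP-10 is quantified by ELISA at 24 h after dosing. SRB staining of parallel wells monitors overt toxicity. Curves are fitted both directions against DMSO.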

[10] = BSK_KF3CT_SRB: Viability Assessment in the BioMAP Diversity Plus: KF3CT Assay (AID 2283069); settings: primary human keratinocytes with fibroblasts;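 note: total protein by sulforhodamine B staining as a cytotoxicity measure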
Procedure, shortened: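 SRB read-out at 560 nm (0.1% stain, TCA-fixed cells) gauges overt cytotoxicity in a human skin keratinocyte–fibroblast co-culture 24 h post-dosing. Signal change was fitted bidirectionally relative to DMSO control.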

[11] = read-out: Interleukin-1 alpha (IL1a), IL1A (gene 3552); assay: BSK_KF3CT_IL1a: BioMAP Diversity Plus: KF3CT Assay for Interleukin-1 alpha (IL1a) Biomarker Activity (AID 2283070); settings: primary human keratinocytes with fibroblasts; actives raise or lower the signal
Procedure, shortened: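 Primary skin co-culture (keratinocytes, foreskin fibroblasts), 24 h exposure; ELISA for IL-1a; bidirectional curve fit vs DMSO.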

[12] = read-out: TIMP metallopeptidase inhibitor 2 (TIMP2), TIMP2 (gene 7077); assay: BSK_KF3CT_TIMP2: BioMAP Diversity Plus: KF3CT Assay for TIMP metallopeptidase inhibitor 2 (TIMP2) Biomarker Activity (AID 2283071); settings: primary human keratinocytes with fibroblasts; actives raise or lower the signal
Procedure, shortened: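 ELISA readout of TIMP-2 in keratinocyte plus foreskin fibroblast co-cultures (human skin primary cells), 24 h post-dose. Gain or loss of signal fitted relative to DMSO.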

[13] = read-out: Transforming growth factor beta 1 (TGFb1), TGFB1 (gene 7040); assay: BSK_KF3CT_TGFb1: BioMAP Diversity Plus: KF3CT Assay for Transforming growth factor beta 1 (TGFb1) Biomarker Activity (AID 2283072); settings: primary human keratinocytes with fibroblasts; actives raise or lower the signal
Procedure, shortened: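 Read-out: ELISA for TGF-b1 in keratinocyte/foreskin fibroblast human skin co-culture, 24 h after dosing; bidirectional curve fit vs DMSO baseline; gain or loss of signal scored.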

[14] = read-out: C-C motif chemokine 2 (Homo sapiens) (UniProt P13500); assay: BSK_KF3CT_MCP1: BioMAP Diversity Plus: KF3CT Assay for Monocyte Chemoattractant Protein 1 (MCP1/CCL2) Biomarker Activity (AID 2283073); settings: primary human keratinocytes with fibroblasts; actives raise or lower the signal
Procedure, shortened: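 ELISA read-out of MCP-1, 24 h post-dose, in primary human skin keratinocytes co-cultured with fibroblasts. Parallel SRB staining monitors cytotoxicity; changes fitted both directions relative to DMSO.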

[15] = read-out: Matrix Metallopeptidase 9 (MMP9), MMP9 (gene 4318); assay: BSK_KF3CT_MMP9: BioMAP Diversity Plus: KF3CT Assay for Matrix Metallopeptidase 9 (MMP9) Biomarker Activity (AID 2283074); settings: primary human keratinocytes with fibroblasts; actives raise or lower the signal
Procedure, shortened: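 ELISA read-out of MMP-9 at 24 h post-dosing in a co-culture of human skin keratinocytes and foreskin fibroblasts. Gain or loss of signal was fitted in both directions against DMSO.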

[16] = read-out: urokinase plasminogen activator (uPA), PLAU (gene 5328); assay: BSK_KF3CT_uPA: BioMAP Diversity Plus: KF3CT Assay for urokinase plasminogen activator (uPA) Biomarker Activity (AID 2283075); settings: primary human keratinocytes with fibroblasts; actives raise or lower the signal
Procedure, shortened: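 Skin co-culture (keratinocytes + foreskin fibroblasts), human primary; 24 h post-dose; uPA by ELISA; gain/loss fit vs DMSO baseline.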

CD40, CD40 (gene 958) = assay: BSK_LPS_CD40: BioMAP Diversity Plus: LPS Assay for CD40 Biomarker Activity (AID 2283076); settings: primary human HUVEC with PBMC; actives raise or lower the signal
Procedure, shortened: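 In the LPS system of human endothelial cells with peripheral blood mononuclear cells, CD40 levels were read by ELISA 24 h post-treatment. Signal changes in either direction were fitted against the DMSO baseline, with parallel SRB protein staining.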

[17] = read-out: E-selectin (Homo sapiens) (UniProt P16581); assay: BSK_LPS_Eselectin: BioMAP Diversity Plus: LPS Assay for Eselectin Biomarker Activity (AID 2283077); settings: primary human HUVEC with PBMC; actives raise or lower the signal
Procedure, shortened: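 E-selectin ELISA on LPS-stimulated endothelial cell/PBMC co-cultures, read 24 h post-treatment; gains and losses fitted against DMSO. Parallel SRB staining (0.1% SRB after 10% TCA fixation, 560 nm) flags overt cytotoxicity.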

[18] = BSK_LPS_SRB: Viability Assessment in the BioMAP Diversity Plus: LPS Assay (AID 2283079); settings: primary human HUVEC with PBMC;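 note: total protein by sulforhodamine B absorbance as a cytotoxicity measure; measured one day after compound addition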
Procedure, shortened: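 SRB viability endpoint: cells fixed with 10% TCA, stained with 0.1% SRB, read at 560 nm, 24 h post-dose. HUVEC/PBMC co-culture; signal change in either direction scored relative to DMSO.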

[19] = read-out: Interleukin-8 (IL8), CXCL8 (gene 3576); assay: BSK_LPS_IL8: BioMAP Diversity Plus: LPS Assay for Interleukin-8 (IL8) Biomarker Activity (AID 2283078); settings: primary human HUVEC with PBMC; actives raise or lower the signal
Procedure, shortened: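 ELISA read-out of IL-8 after 24 h chemical treatment of LPS-activated endothelial/PBMC human primary co-cultures. Changes either up or down relative to DMSO; overt cytotoxicity checked by sulforhodamine B staining in parallel wells.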

Measured: AC50

Sequence of E-selectin (Homo sapiens) (P16581 whole entry, looked up): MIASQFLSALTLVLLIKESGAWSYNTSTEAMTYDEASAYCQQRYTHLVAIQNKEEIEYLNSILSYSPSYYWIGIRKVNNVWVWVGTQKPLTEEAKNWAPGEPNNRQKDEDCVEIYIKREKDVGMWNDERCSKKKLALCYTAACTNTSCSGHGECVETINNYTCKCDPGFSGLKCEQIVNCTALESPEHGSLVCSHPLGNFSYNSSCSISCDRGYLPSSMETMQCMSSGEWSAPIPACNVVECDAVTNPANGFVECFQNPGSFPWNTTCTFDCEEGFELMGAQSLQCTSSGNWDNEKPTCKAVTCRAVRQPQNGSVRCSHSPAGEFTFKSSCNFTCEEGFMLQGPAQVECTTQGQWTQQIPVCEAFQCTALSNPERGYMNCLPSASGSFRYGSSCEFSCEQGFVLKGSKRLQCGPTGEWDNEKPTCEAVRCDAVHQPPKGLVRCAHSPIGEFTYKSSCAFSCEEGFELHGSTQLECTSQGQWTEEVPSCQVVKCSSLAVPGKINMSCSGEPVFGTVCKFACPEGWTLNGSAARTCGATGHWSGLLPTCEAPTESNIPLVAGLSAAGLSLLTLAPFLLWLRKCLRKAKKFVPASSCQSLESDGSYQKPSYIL

COc1cc(OC)nc(NC(=O)NS(=O)(=O)c2ncccc2OCC(F)(F)F)n1
inactive: [1] | [2] | [3] | [4] | [5] | [6] | [7] | [8] | [9] | [10] | [11] | [12] | [13] | [14] | [15] | [16] | CD40, CD40 (gene 958) | [17] | [18]

CC1(C)CCC(=Cc2ccc(Cl)cc2)C1(O)Cn1cncn1 (centres undefined)
inactive: [1] | [2] | [3] | [4] | [5] | [6] | [7] | [8] | [9] | [10] | [11] | [12] | [13] | [14] | [15] | [16] | CD40, CD40 (gene 958) | [17] | [18]

CCNC(=O)NC(=O)C(C#N)=NOC
inactive: [1] | [2] | [3] | [4] | [5] | [6] | [7] | [8] | [9] | [10] | [11] | [12] | [13] | [15] | [16] | CD40, CD40 (gene 958) | [17] | [19] | [18]

CCCCC(C#N)(Cn1cncn1)c1ccc(Cl)cc1 (centres undefined)
inactive: [1] | [2] | [3] | [4] | [5] | [6] | [8] | [10] | [11] | [12] | [13] | [14] | [15] | [16] | CD40, CD40 (gene 958) | [17] | [18]
active: [7] 7.4 µM | [9] 0.148 µM

Nc1c(Cl)c(Cl)nc(C(=O)O)c1Cl
inactive: [1] | [2] | [3] | [4] | [5] | [6] | [7] | [8] | [9] | [10] | [11] | [12] | [13] | [14] | [15] | [16] | CD40, CD40 (gene 958) | [17] | [18]

Nc1c(Cl)c(F)nc(OCC(=O)O)c1Cl
inactive: [1] | [2] | [3] | [4] | [5] | [6] | [7] | [8] | [9] | [10] | [11] | [12] | [13] | [14] | [15] | [16] | CD40, CD40 (gene 958) | [17] | [18]

Cc1cc(C)nc(Nc2ccccc2)n1
inactive: [1] | [2] | [3] | [4] | [5] | [6] | [7] | [8] | [9] | [10] | [11] | [12] | [13] | [14] | [15] | [16] | CD40, CD40 (gene 958) | [17] | [18]

N#Cc1c[nH]cc1-c1cccc2c1OC(F)(F)O2
inactive: [3] | [4] | [7] | [8] | [9] | [10] | [11] | [12] | [13] | [14] | [15] | [16] | [17]
active: [1] 8.88 µM | [2] 5.56 µM | [5] 5.28 µM | [6] 5.39 µM | CD40, CD40 (gene 958) 7.2 µM | [18] 8.62 µM

CNC(=O)Oc1cccc2ccccc12
inactive: [2] | [4] | [7] | [8] | [9] | [10] | [11] | [12] | [13] | [14] | [15] | [16] | [17]
active: [1] 29.7 µM | [5] 3.91 µM | [6] 20 µM | CD40, CD40 (gene 958) 20 µM | [18] 13.3 µM

CC(C)Nc1nc(Cl)nc(NC(C)C)n1
inactive: [1] | [2] | [3] | [4] | [5] | [6] | [7] | [8] | [9] | [10] | [11] | [12] | [13] | [14] | [15] | [16] | CD40, CD40 (gene 958) | [17] | [18]
